Measurements published in PubChem BioAssay (NCATS).
Results filed as inconclusive are left out. Calls of active or inactive are those of the source. Calls follow the shape of the dose curve; as a rule, active = well fitted cell-killing curve with a large enough effect; inconclusive = small, poorly fitted or top-dose-only effect, or effect the other way; inactive = flat fitted curve, though single readings scatter.

The molecules below were run on OV90 (assay: Primary qHTS to identify gynecologic anti-cancer compounds using libraries of approved drugs and bioactive compounds (AID 1345084; also: nearly all actives have a fitted effect of over 55% in size)). Conditions: Gynecologic cancer cell panel viability, ATPlite luminescence, 48 h; series mostly up to 57.5 µM; activity change, negative = cytotoxicity: at the top concentration.
How it was run: (§1)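 ATP-based viability (ATPlite), 1,000 cells/well, 16 h pre-incubation, 48 h compound at 37 C, 5% CO2, 15 min RT before read.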
% is scaled to controls: 0 for no effect and ±100 for the full control effect; potency is read from the fitted curve at half-maximal effect.

Row | Compound | activity change, negative = cytotoxicity
1 | Cc1ccc(C2(COC(=O)C(C)C)CO2)c(OC(=O)C(C)C)c1 (configuration not stated) | -1.37% [at 38.5 µM] (inactive)
2 | CCC(C)n1cc(C)c2c(C(=O)NCc3c(C)cc(C)[nH]c3=O)cc(-c3ccc(N4CCNCC4)nc3)cc21 (configuration not stated) | -25.6% (inactive)
3 | COc1cc2ncnc(Oc3cccc(NC(=O)Nc4cc(C(C)(C)C(F)(F)F)on4)c3)c2cc1OC | -27.1% (inactive)
4 | CC1(C)CC[C@]2(C(=O)OC3OC(CO)C(O)C(O)C3O)CC[C@]3(C)C(=CCC4[C@@]5(C)CC[C@H](OC6OC(C(=O)O)C(O)C(O)C6O)C(CO)(CO)C5CC[C@]43C)[C@@H]2C1 (some centres not stated) | -19.7% [at 11.6 µM] (inactive)
5 | Nc1ncnc2c1ncn2[C@@H]1O[C@H](CO)C[C@H]1O | -0.788% (inactive)
6 | O=C(NC(NC(=S)Nc1ccc(F)c([N+](=O)[O-])c1)C(Cl)(Cl)Cl)C(c1ccccc1)c1ccccc1 (configuration not stated) | 5.28% [at 25.3 µM] (inactive)
7 | Cc1ccc(C(=O)N2CCN(c3ccc([N+](=O)[O-])cc3)CC2)cc1Cl | -0.463% (inactive)
8 | C=C1/C(=C/C=C2\CCC[C@]3(C)[C@@H]([C@H](C)/C=C/C(=O)C4CC4)CC[C@@H]23)C[C@@H](O)C[C@@H]1O | -3.52% (inactive)

These molecules were tested on PA-1 in the same assay as above. Conditions: Gynecologic cancer cell panel viability, ATPlite luminescence, 48 h; series mostly up to 57.5 µM; activity change, negative = cytotoxicity: at the top concentration.
How it was run: as §1

Row | Compound | Potency | activity change, negative = cytotoxicity
9 | CCCCn1ccc(N2CCC(c3ccccc3)CC2)c(Cl)c1=O | 25.1 µM (active) | 
10 | COc1ccccc1NC(=O)Nc1ccc2ccccc2c1 |  | -10.7% (inactive)
11 | CN(CCCNC(=O)c1ccc2nc3c(c(Cl)c2c1)CCCC3)Cc1ccccc1 |  | -16.6% (inactive)
12 | O=C(NCc1ccc(Oc2ccccc2)cc1)c1nc(-c2cc(Br)c(O)c(Br)c2)no1 |  | 3.35% (inactive)
13 | CCN(CC)c1ccc(C(=C2C=CC(=[N+](CC)CC)C=C2)c2cc(S(=O)(=O)O)ccc2S(=O)(=O)[O-])cc1 | 3.55 µM (active) | 
14 | O=C(Nc1ccc(F)cc1)N1CCc2ccccc2C1c1ccc(C(F)(F)F)cc1 (configuration not stated) |  | -11.4% (inactive)
15 | CC(C)(C)c1ccc(-c2nc3ccccc3[nH]2)cc1 | 1 µM (active) | 
16 | COc1ccccc1-c1cc(Nc2cccc(CS(N)(=O)=O)c2)ncn1 | 22.4 µM (active) | 
17 | CC1CCC2C(=CCC(O)C2(C)C)C1(C)Cc1c(O)cc(CO)c(C=O)c1O (configuration not stated) |  | 3.69% [at 38.5 µM] (inactive)
18 | CC1(C)CC23[C@@H]4CC(=O)[C@@H]2COC(=O)[C@@H]3CC[C@H]41 |  | -1.42% (inactive)
19 | CN1CCN(C(=O)c2ccc(Nc3nccc(-c4cccs4)n3)cc2Cl)CC1 |  | -10.8% (inactive)
20 | CC(C)[C@@H](C)/C=C/[C@@H](C)[C@H]1CC[C@H]2C3=CC=C4C[C@@H](O)CC[C@]4(C)C3=CC[C@]12C |  | -2.69% (inactive)
21 | O=C1c2c(O[C@@H]3O[C@H](CO)[C@@H](O)[C@H](O)[C@H]3O)cc(O)cc2OC1(O)Cc1ccc(O)cc1 (some centres not stated) |  | -7.44% [at 25.3 µM] (inactive)
22 | CCCCn1c(-c2ccccc2)nc(-c2ccccc2)c1CN(Cc1ccc2c(c1)OCO2)Cc1ccc2c(c1)OCO2 |  | -20.3% (inactive)
23 | Cc1ccc(C2(COC(=O)C(C)C)CO2)c(OC(=O)C(C)C)c1 (configuration not stated) |  | -8.08% [at 38.5 µM] (inactive)
24 | CCC(C)n1cc(C)c2c(C(=O)NCc3c(C)cc(C)[nH]c3=O)cc(-c3ccc(N4CCNCC4)nc3)cc21 (configuration not stated) |  | 5.19% (inactive)
25 | COc1cc2ncnc(Oc3cccc(NC(=O)Nc4cc(C(C)(C)C(F)(F)F)on4)c3)c2cc1OC |  | 9.99% (inactive)
26 | CC1(C)CC[C@]2(C(=O)OC3OC(CO)C(O)C(O)C3O)CC[C@]3(C)C(=CCC4[C@@]5(C)CC[C@H](OC6OC(C(=O)O)C(O)C(O)C6O)C(CO)(CO)C5CC[C@]43C)[C@@H]2C1 (some centres not stated) | 3.16 µM (active) | 
27 | O=[N+]([O-])c1ccc(-[n+]2nc(-c3ccccc3)nn2-c2ccc(I)cc2)cc1 |  | -22.6% (inactive)
28 | O=C(NC(NC(=S)Nc1ccc(F)c([N+](=O)[O-])c1)C(Cl)(Cl)Cl)C(c1ccccc1)c1ccccc1 (configuration not stated) |  | -3.24% [at 25.3 µM] (inactive)
29 | Cc1ccc(C(=O)N2CCN(c3ccc([N+](=O)[O-])cc3)CC2)cc1Cl |  | -6.54% (inactive)
30 | C=C1/C(=C/C=C2\CCC[C@]3(C)[C@@H]([C@H](C)/C=C/C(=O)C4CC4)CC[C@@H]23)C[C@@H](O)C[C@@H]1O |  | -15.1% (inactive)

The molecules below were run on SKOV3 in the same assay as above. Conditions: Gynecologic cancer cell panel viability, ATPlite luminescence, 48 h; series mostly up to 57.5 µM; activity change, negative = cytotoxicity: at the top concentration.
How it was run: as §1

Row | Compound | activity change, negative = cytotoxicity | Potency
31 | COc1ccccc1NC(=O)Nc1ccc2ccccc2c1 | -3.01% (inactive) | 
32 | CN(CCCNC(=O)c1ccc2nc3c(c(Cl)c2c1)CCCC3)Cc1ccccc1 | -13.7% (inactive) | 
33 | Cc1ccc2c(Nc3ccc(Cl)cc3)nccc2c1Nc1ncccc1-c1ncnc2nc[nH]c12 |  | 15.8 µM (active)
34 | O=C(NCc1ccc(Oc2ccccc2)cc1)c1nc(-c2cc(Br)c(O)c(Br)c2)no1 | 6.17% (inactive) | 
35 | CC(C)(C)c1ccc(-c2nc3ccccc3[nH]2)cc1 |  | 1 µM (active)
36 | C=C(C)C(=O)OC1[C@@H]2C(=C)C(=O)O[C@@H]2C[C@@H](C)[C@@H]2C=CC(=O)[C@@]12C (some centres not stated) | -22.3% [at 38.5 µM] (inactive) | 
37 | COc1cc2ncnc(Nc3ccc(Oc4ccccc4)cc3)c2cc1OC |  | 28.2 µM (active)
38 | CC1CCC2C(=CCC(O)C2(C)C)C1(C)Cc1c(O)cc(CO)c(C=O)c1O (configuration not stated) | -0.365% [at 38.5 µM] (inactive) | 
39 | CCN1CCN(Cc2ccc(-c3cc4c(NC(C)c5ccccc5)ncnc4[nH]3)cc2)CC1 (configuration not stated) |  | 3.55 µM (active)
40 | CN1CCN(C(=O)c2ccc(Nc3nccc(-c4cccs4)n3)cc2Cl)CC1 | -21.9% (inactive) | 
41 | Cn1cnc(-c2nccc3c(=O)[nH]c(OCCCC(F)(F)F)nc23)c1 |  | 6.31 µM (active)
42 | OCC(Cc1ccccc1)Nc1nc(Oc2ccc3c(c2)CCC3)nc2c1ncn2Cc1ccc(-c2ccccc2)cc1 (configuration not stated) | 2.35% (inactive) | 
43 | CCN(CCCOc1ccc2c(Nc3cc(CC(=O)Nc4cccc(F)c4)[nH]n3)ncnc2c1)CCOP(=O)(O)O |  | 15.8 µM (active)
44 | CCCCn1c(-c2ccccc2)nc(-c2ccccc2)c1CN(Cc1ccc2c(c1)OCO2)Cc1ccc2c(c1)OCO2 | -29.7% (inactive) | 
45 | Cc1ccc(C2(COC(=O)C(C)C)CO2)c(OC(=O)C(C)C)c1 (configuration not stated) | -6.23% [at 38.5 µM] (inactive) | 
46 | CCC(C)n1cc(C)c2c(C(=O)NCc3c(C)cc(C)[nH]c3=O)cc(-c3ccc(N4CCNCC4)nc3)cc21 (configuration not stated) | 5.39% (inactive) | 
47 | COc1cc2ncnc(Oc3cccc(NC(=O)Nc4cc(C(C)(C)C(F)(F)F)on4)c3)c2cc1OC | 2.71% (inactive) | 
48 | O=[N+]([O-])c1ccc(-[n+]2nc(-c3ccccc3)nn2-c2ccc(I)cc2)cc1 | -3.65% (inactive) | 
49 | O=C(NC(NC(=S)Nc1ccc(F)c([N+](=O)[O-])c1)C(Cl)(Cl)Cl)C(c1ccccc1)c1ccccc1 (configuration not stated) | 0% [at 25.3 µM] (inactive) | 
50 | Cc1ccc(C(=O)N2CCN(c3ccc([N+](=O)[O-])cc3)CC2)cc1Cl | -9.34% (inactive) | 
51 | CC(=O)N1c2ccc(-c3ccc(C(=O)O)cc3)cc2C(Nc2ccc(Cl)cc2)CC1C (configuration not stated) |  | 3.98 µM (active)
52 | C=C1/C(=C/C=C2\CCC[C@]3(C)[C@@H]([C@H](C)/C=C/C(=O)C4CC4)CC[C@@H]23)C[C@@H](O)C[C@@H]1O | 10.3% (inactive) | 
